Compound activity as filed in PubChem BioAssay.
An excerpt weighted towards active compounds, which were near 5.3% of everything screened.
Vaccinia mCherry: vaccinia inhibition (mCherry reporter). Vaccinia virus mCherry reporter infection, fluorescence. Potency, µM (doses to about 36.5 µM), hits mostly inhibitors. actives 0.63% (n = 310,000); calls by dose curve; tested in A549 cells; also: nearly all actives have a fitted effect of over 35% in size
HCV inh: blocks hepatitis C virus; Huh7.5.1 HCVcc-Cre infection, luciferase reporter, 44 h; Potency, µM (doses to about 41.8 µM), actives largely listed as inhibitors; actives 3.4% (n = 340,000); AID 651820; active = well fitted inhibition curve with a large enough effect; inconclusive = small, poorly fitted or top-dose-only effect, or another doubt; inactive = no such curve, though single readings can be large or run the other way
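Cells (1,000/well) were plated 4 h before compound, then infected with HCVcc-Cre virus (~0.5 moi). After 44 h further culture, infection was read as luciferase luminescence following a 15 min substrate incubation at room temperature.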
LASV entry inh: inhibitors of Lassa virus binding or cell entry. Potency, µM (series often up to 37.9 µM), hits mostly inhibitors. actives 1.2% (n = 300,000). AID 540256. Lassa virus pseudotype entry inhibition, cell reporter; calls by dose curve; tested in HEK293 cells; also: nearly all actives have a fitted effect of over 50% in size
Marburg entry inh: Marburg virus entry inhibition; Marburg virus pseudotyped entry inhibition, cell reporter; Potency, µM (titrated, usually from 37.8 µM), most hits filed as inhibitors; actives 1.8% (n = 300,000); calls by dose curve; tested in HEK293 cells
VACV Venus inh: vaccinia inhibition (Venus reporter). Potency, µM (highest dose often 36.5 µM), usual class: inhibitors. Vaccinia virus Venus reporter expression, fluorescence. actives 0.46% (n = 330,000); calls by dose curve; tested in A549 cells; also: nearly all actives have a fitted effect of over 30% in size
FMDV inh: antivirals against foot and mouth disease virus; FMDV antiviral cell-based qHTS; Potency, µM (doses to about 57.9 µM), most hits filed as inhibitors; actives 1.2% (n = 410,000); calls by dose curve; tested in HEK293T cells; also: read-out not given here; nearly all actives have a fitted effect of over 45% in size
Large screens that a line does not name were inactive.

Nc1nc(N)c(-c2cccc(C(F)(F)F)c2)c(Cc2cccc(C(F)(F)F)c2)n1	Vaccinia mCherry 4.5µM, HCV inh inconclusive, LASV entry inh inconclusive, Marburg entry inh inconclusive, VACV Venus inh 4µM
CN(C)c1ccc(/C=C/c2c(F)cnc3ccccc23)cc1	none (no result: HCV inh, LASV entry inh, Marburg entry inh, FMDV inh)
CCc1ccc([C@@H]2CC=C(C(=O)O)[C@H](c3cccc(Cl)c3)N2S(=O)(=O)c2ccc(C)cc2)cc1	none (no result: LASV entry inh, Marburg entry inh)
CC(=O)Nc1ccc(Nc2nc3c(S(=O)(=O)c4cccc(Cl)c4)nnn3c3ccsc23)cc1	none (no result: HCV inh, Marburg entry inh)
Nc1ncccc1OCc1cccc(C(F)(F)F)c1	HCV inh inconclusive, LASV entry inh inconclusive, FMDV inh inconclusive
CCNc1ccc(/C=C2\C=Cc3ccccc32)cc1	none (no result: HCV inh, LASV entry inh, Marburg entry inh, FMDV inh)
CCCC(=O)NC(c1ccc(OC)c(OC)c1)c1c(O)ccc2ccccc12 (centres undefined)	none (no result: HCV inh)
COc1ccc(OC)c(N/C=C/C(=O)c2ccccc2)c1	LASV entry inh inconclusive, Marburg entry inh 1µM, FMDV inh 6.31µM
CC1C=CC(C)C(C(=O)c2ccccc2)C1C(=O)c1ccccc1 (centres undefined)	none (no result: HCV inh, LASV entry inh, Marburg entry inh)
CC(C)(C)n1cccc1/C=C1\C(=O)NC(=O)N(c2ccccc2)C1=O	none
Cc1ncc([N+](=O)[O-])n1CC(C)O (centres undefined)	HCV inh 2.8µM (no result: LASV entry inh, Marburg entry inh)
COCCOC(=O)C1=C(C)NC(C)=C(C(=O)OC/C=C/c2ccccc2)C1c1cccc([N+](=O)[O-])c1 (centres undefined)	LASV entry inh 8.2µM, Marburg entry inh inconclusive, FMDV inh inconclusive (no result: Vaccinia mCherry, HCV inh, VACV Venus inh)
COc1cc(-c2ccc(C)cc2)cc2c1OCCN(C(=O)CCn1ccc(C)n1)C2	none (no result: HCV inh, LASV entry inh, Marburg entry inh)
Cc1cc(C)c2c(=O)cc(C(=O)NCc3ccc(S(N)(=O)=O)cc3)oc2c1	none (no result: HCV inh)
COc1ccc([C@H](CC(=O)N2CCOCC2)C(C)C)cc1	none (no result: Vaccinia mCherry, HCV inh, LASV entry inh, VACV Venus inh, FMDV inh)
CCS(=O)(=O)c1ncc(N(Cc2cccc(F)c2)Cc2ccco2)c(C(=O)Nc2ccccc2Cl)n1	none (no result: HCV inh)
CCOc1ccccc1OCCCCn1c(-c2ccc(Cl)cc2)nc2ccccc2c1=O	none (no result: HCV inh)
COc1ccc(NC(=O)Cc2ccc(Cl)c(Cl)c2)cn1	none (no result: LASV entry inh, Marburg entry inh)
CCCn1c(=O)n(C)c(=O)c2c(SCC(=O)Nc3cc(C)on3)nc(C(C)(C)C)nc21	HCV inh 10µM, FMDV inh inconclusive (no result: Vaccinia mCherry, LASV entry inh, Marburg entry inh, VACV Venus inh)
COC(=O)c1ccc2c(=O)n(CCCCCC(=O)N3CCN(c4ccc(OC)cc4)CC3)c(=O)[nH]c2c1	none (no result: HCV inh, Marburg entry inh)
O=S(=O)(CC(CN1CCCCC1)N1CCCCC1)c1ccccc1 (centres undefined)	HCV inh inconclusive, FMDV inh 35µM (no result: Vaccinia mCherry, LASV entry inh, Marburg entry inh, VACV Venus inh)
COc1ccc(-c2noc(C3CCCN(C(=O)c4ccc(C)cc4)C3)n2)cc1 (centres undefined)	HCV inh 13µM, LASV entry inh inconclusive, Marburg entry inh inconclusive
CN(Cc1cnn(C)c1)C(=O)c1ccc(OC2CCN(CCc3ccccc3)CC2)cc1	none (no result: Vaccinia mCherry, LASV entry inh, Marburg entry inh, VACV Venus inh)
Cc1noc(C)c1-c1cncnc1N1CCN(C)CC1	none (no result: Vaccinia mCherry, HCV inh, LASV entry inh, Marburg entry inh, VACV Venus inh)
CCCCNc1nc(-c2ccccc2)nc(-n2ccnc2)n1	HCV inh 3.5µM, Marburg entry inh inconclusive
C/C(CCN1CCCc2nc(C)c(C)cc21)=N\O[C@H](C)c1cn([C@@H]2COC[C@H]2O)nn1	none (no result: Vaccinia mCherry, HCV inh, LASV entry inh, VACV Venus inh, FMDV inh)
O=C(Nc1cc(Oc2ccccc2)cc([N+](=O)[O-])c1)C12CC3CC(C1)CC(n1cnc(Cl)n1)(C3)C2	HCV inh 10µM, LASV entry inh inconclusive, Marburg entry inh inconclusive (no result: Vaccinia mCherry, VACV Venus inh)
O=C1CC(c2ccccc2)Cc2nc(N3CCc4ccccc4C3)ncc21 (centres undefined)	LASV entry inh 15µM (no result: Vaccinia mCherry, VACV Venus inh)
CCCCOc1ccccc1C(=O)N(Cc1sccc1C)C1CCS(=O)(=O)C1 (centres undefined)	none (no result: HCV inh)
OC1CCCN(c2c3c(nc4cc(-c5cccc(F)c5)nn24)CCCC3)C1 (centres undefined)	HCV inh 6.3µM, LASV entry inh inconclusive, Marburg entry inh inconclusive
Cc1nn(-c2ccccc2)c(C)c1/C=N/NC(=O)CSc1nnc(SCc2cccc3ccccc23)s1	HCV inh 14µM, LASV entry inh inconclusive, Marburg entry inh inconclusive
CN1C[C@H](CNC(=O)OCc2ccccc2)C[C@@H]2c3cccc4c3c(cn4C)C[C@H]21	HCV inh inconclusive, LASV entry inh 23µM, Marburg entry inh 5.6µM
CC1(C)Cc2c(c(N3CCCC3)nc3sc4c(N5CCN(CCO)CC5)ncnc4c23)CO1	HCV inh 2.2µM, LASV entry inh inconclusive, Marburg entry inh inconclusive, VACV Venus inh inconclusive (no result: FMDV inh)
O=C(N/N=C/c1ccc[nH]1)c1c[nH]c2ccccc12	HCV inh 0.89µM (no result: Vaccinia mCherry, LASV entry inh, Marburg entry inh, VACV Venus inh)
Cc1ccc(S(=O)(=O)N2CCOCC2)cc1C(=O)O	none (no result: Vaccinia mCherry, VACV Venus inh)
COc1ccccc1C(=O)O/N=C(\N)c1ccccc1Cl	LASV entry inh inconclusive, Marburg entry inh inconclusive (no result: Vaccinia mCherry, VACV Venus inh)
Cc1nc(/N=C(\N)NC(=O)c2ccccc2)nc2ccccc12	HCV inh inconclusive, Marburg entry inh inconclusive
COc1ccc(-c2ccc(C(=O)Nc3cccc(N(C)C)c3)c3occc23)c(C)c1	none (no result: HCV inh, LASV entry inh, Marburg entry inh)
COc1ccc2cc(CNc3ccc(C)cc3)c(=O)n(CC(=O)Nc3ccc(OC)c(Cl)c3)c2c1	none (no result: HCV inh, Marburg entry inh)
COc1ccc(Br)cc1C(=O)Nc1cccc(-c2nnc(-c3ccco3)o2)c1	HCV inh inconclusive, Marburg entry inh 21µM (no result: FMDV inh)
